Our source for the Potency values is PubChem BioAssay (NCATS).

The structures appear in SMILES notation. Results filed as inconclusive are left out. Where a call stands in place of a potency, no number is given. Calls of active or inactive are those of the source. Calls follow the shape of the dose curve; as a rule, active = well fitted cell-killing curve with a large enough effect; inconclusive = small, poorly fitted or top-dose-only effect; inactive = flat fitted curve, though single readings scatter. Square brackets hold non-standard residues; d marks the D form. Peptide text beside a SMILES is read from it. ξ: configuration not given here. ξL = CC(C)CC(N)C(=O)O
Potency is read from the fitted curve at half-maximal effect.

The assay can be described thus: UWB1.289 Cancer Cell Toxicity qHTS against the NCATS CANVASS Library (AID 1347347). Also: nearly all actives have a fitted effect of over 60% in size. To be noted: UWB1.289 viability, CellTiter-Glo luminescence, 72 h; series mostly up to 38.3 µM. The text has this: Natural products and their derivatives continue to be wellsprings of nascent therapeutic potential. However, many laboratories have limited resources for biological evaluation, leaving their previously isolated or synthesized compounds largely or completely untested. To address this issue, the Canvass library of natural products was assembled (https://tripod.nih.gov/canvass), in collaboration with academic and industry researchers, for quantitative high-throughput screening (qHTS) across a diverse set of cell-based and biochemical assays. The pure (>85% purity by liquid chromatography/mass spectrometry [LC/MS]) Canvass library of 346 natural products were submitted by 45 academic laboratories and companies around the world. We collected pure natural products to circumvent deconvolution and structure elucidation due to time and resource limitations. The library was formatted into 1536-well plates and evaluated in 50 qHTS (in an 11-pnt concentration series) bioassays with broad scope of disease-relevant mechanisms. The resulting data set from 50 different assays was then systematically analyzed to identify overall trends and specific natural products with interesting biological activities. Reported herein are the results of each individual qHTS and their corresponding assay protocol. National Center for Advancing Translational Sciences (NCATS), Rockville, MD National Institute of Health (NIH), Bethesda, Maryland
Cancer Cell Toxicity protocol for cell lines COV-362, OV-KATE, OV-SAHO, UWB1.289, UWB1.289-WTBRCA1, HEK-293, HPAF-II, Panc-1005, SW1088, or U-118MG. 1. In a 1536 well, white solid bottom tissue culture plates (Corning 7494), corresponding cells (COV-362, OV-KATE, OV-SAHO, UWB1.289, UWB1.289-WTBRCA1, HEK-293, HPAF-II, Panc-1005, SW1088, or U-118MG) were dispensed in each well at a final concentration of 1000 cells / well (6uL volume) using the Multidrop Combi (Thermo Fisher Scientific) dispenser. 2. The plates were incubated for 4 hours at 37 degrees C/5% CO2/95% Rh. 3. Compounds were pin transferred (~23nL volume) via Wako Pin-tool (Wako Automation, Richmond VA) equipped with a 1536 pin head. The assay plates were treated with compounds in an 11-pnt concentration series with a final concentration range of […] to 85uM. 4. Bortezomib was used as a single dose control (0.5mM column 4, rows 1 - 32) at a final concentration of 1.9uM and as a 16pnt titration (1mM; 1:2 dilution; 16-points; n = 2; column 3, rows 1 - 32) with final concentration range of 0.1nM - 3.8uM. 5. The assay plates were incubated for 72 hours at 37 degrees C/5% CO2/95% Rh. 6. 3uL CellTiter-Glo detection reagent was then added to the plates (columns 2 - 48, rows 1 - 32) and incubated at room temperature for additional 15min. 7. Luminescence signal was acquired via the ViewLux plate reader (PerkinElmer) using a clear filter, 2 second exposure and 2x binning settings.
On to `O=c1cc(-c2ccc(O)c(O)c2)oc2cc(O[C@@H]3O[C@H](CO)[C@@H](O)[C@H](O)[C@H]3O)cc(O)c12`, for which the Potency was 1.18 µM (active).

With `C=CC(C)(C)C(=O)[C@@H](C)[C@@H]1CC[C@@](C)(C=C)O1`, the Potency result is “inactive”.

As for `CN1CC[C@]2(c3cccc4c3N[C@H]3N(C)CC[C@@]43[C@]34CCN(C)[C@H]3Nc3ccccc34)c3ccccc3N[C@H]12`, the Potency is 18.8 µM (active).

In the case of `COC12OC1(C13OC1(OC)C(=O)c1cc4cc(C)oc(=O)c4c(O)c1C3O)C(O)c1c(cc3cc(C)oc(=O)c3c1O)C2=O` (stereo not given), the Potency result is “inactive”.

Take `CO[C@@H](C[C@@H](C)[C@@H](O)/C=C/C=C/CNC(=O)C(C)(C)[C@H](O)\C(C)=C/C=C\C=C\Cc1cnco1)[C@]1(O)[C@@H](C)C(=O)N(C)[C@@]12COC2=O`: the Potency entry was “inactive”.

On to `C[n+]1cc2cc(C(N)=O)[nH]c3c(=N)c(Cl)c(N)c1c23`, for which the Potency result was “inactive”.

On to `C/C(=C\[C@H](C)C(=O)CCCC1CC(=O)NC(=O)C1)[C@@H]1OC(=O)/C=C/CC/C=C/[C@H](O)[C@@H](O)[C@@H]1C`, for which the Potency was 1.18 µM (active).

For the molecule `COC1C(C)OC(OCC23C[C@@H]4[C@H](C)CC[C@H]4C4(C=O)CC2C=C(C(C)C)C34C(=O)O)[C@@H](O)[C@H]1O` (stereo not given in full), the Potency result was “inactive”.

Consider `CN1C(=O)C(=O)N2C(=C[C@]3(c4c[nH]c5ccccc45)c4ccccc4N[C@H]23)C1=O`, for which the Potency result is “inactive”.

Regarding `C/C1=C/[C@@H](C)[C@H](O)[C@@H](O)/C=C/CC/C=C/C(=O)O[C@@H]1[C@H](C)C(=O)CCCC1CC(=O)NC(=O)C1`, the Potency result is “inactive”.

In the case of `C/C(=C\[C@@H](C)CC/C=C/CC/C=C/C(=O)O)[C@@H](O)[C@H](C)C(=O)CCCC1CC(=O)NC(=O)C1`, the Potency result is “inactive”.

`C/C(=C\[C@H](C)C(=O)/C=C/CC1CC(=O)NC(=O)C1)[C@@H]1OC(=O)/C=C/CC/C=C/C[C@@H](O)[C@@H]1C`: the Potency is 2.98 µM (active).

Take `CCC(=O)N[C@@H](C[C@H](C)C(Cl)(Cl)Cl)C(=O)N1C(=O)C=C(OC)[C@@H]1CC(C)C`: the Potency entry is “inactive”.

Turning to `C[C@]12CCC[C@](C)(C(=O)O)[C@@H]1CC[C@@]1(C)c3cocc3CC[C@H]21`, the Potency entry was “inactive”.

For the molecule `C=C1[C@@]2(C)CC3C4(C)CCC(O)C(C)(C)C4CCC3(C)[C@]1(C(=O)OC)C(=O)C(C)(O)C2=O` (stereo not given in full), the Potency result was “inactive”.

For `C/C=C1/CN2C3CC1C1C=CC(=O)N4c5ccccc5[C@@]3(C[C@@H]2C2=C[C@H]3C5CC6N(CC[C@@]67c6ccccc6N(C2=O)[C@@H]37)C/C5=C/C)[C@H]14` (stereo not given in full), the Potency is 9.41 µM (active).

With `C=C1C[C@H]2O[C@@H]3[C@@H]4[C@H](CC[C@@](C)(O)[C@@H]42)[C@H](C)COC3(C)[C@@H](OC(=O)CCCCCCC)CC1=O` (stereo not given in full), the Potency was 18.8 µM (active).

Regarding `C[C@@]12CCC[C@@](C)(C(=O)O)[C@H]1CC[C@@]13C[C@@H](CC[C@H]12)[C@](C)(O)C3`, the Potency entry is “inactive”.

In the case of `CC(C)=CCC[C@]1(C)[C@H]2CC(=O)[C@@]3(CO3)[C@@H]1C2`, the Potency entry was “inactive”.

As to `CC[C@@H](C)[C@H]1NC(=O)C(CC(C)C)NC(=O)[C@@H](CC(C)C)NC(=O)[C@H](Cc2c[nH]c3ccccc23)NC(=O)CNC(=O)[C@@H](CC(N)=O)NC1=O` (stereo partly drawn) (cyclo(GW[dL][ξL][dI][dN])), the Potency entry was “inactive”.

With `C[C@@]12CCC[C@@](C)(C(=O)O)[C@H]1C[C@@H](O)[C@@]13C[C@@H](CC[C@@H]21)[C@](C)(O)C3`, the Potency entry was “inactive”.

Regarding `CN1CC[C@@]2([C@@]34CCN(C)[C@@H]3Nc3ccccc34)c3ccccc3N[C@@H]12`, the Potency entry is “inactive”.

Regarding `O=C1c2c(O)cc(O)cc2OC(c2ccc(O)cc2)C1O` (stereo not given), the Potency result was “inactive”.

For `C[C@@]1(CCC(=O)Nc2c(O)ccc(C(=O)O)c2O)C(=O)C=C[C@]23C[C@H]4C[C@H](O[C@@]4(C)C2)C31` (stereo not given in full), the Potency result is “inactive”.

For `O=c1cc(-c2ccc(O)cc2)oc2cc(O)c([C@@H]3OC(CO)[C@H](O)[C@@H](O)[C@H]3O)c(O)c12` (stereo not given in full), the Potency result was “inactive”.

As to `CC(=O)N[C@H](C)c1nc(/C=C/C=C/C(=O)CC2CC(=O)CC[C@]2(C)O)cs1` (stereo not given in full), the Potency entry was “inactive”.

On to `COc1cc2c(c(O)c1O)C(=O)c1c(coc1C)C2=O`, for which the Potency was 13.3 µM (active).

As to `C/C=C/[C@H]1[C@H]2C(=O)c3c(O)c(C)c(O)c(C)c3[C@]1(C(=O)O)C(=O)C=C2C`, the Potency result is “inactive”.

Consider `COc1cc2ccc(=O)oc2c(O)c1O[C@@H]1O[C@H](CO)[C@@H](O)[C@H](O)[C@H]1O`, for which the Potency entry was “inactive”.

Regarding `O=C1CC(c2ccc(O)cc2)Oc2ccccc21` (stereo not given), the Potency is 3.75 µM (active).

As for `COC(=O)[C@@]12Oc3cccc(O)c3C(O)=C1C(=O)C[C@H](C)[C@H]2O`, the Potency result is “inactive”.

For `C=C(C)C(=O)O[C@H]1C[C@@]2(C)OC(=CC2=O)/C(C)=C\[C@H]2OC(=O)C(=C)[C@H]12`, the Potency is 9.41 µM (active).

As to `O=C1OC(CCO)c2cccc(O)c21` (stereo not given), the Potency entry was “inactive”.

On to `CC(=O)c1c(C)cc2c(c1O)C(=O)c1c(O)cc(O)cc1C2=O`, for which the Potency result is “inactive”.

Take `CO[C@H]1[C@@H](OC(=O)/C(C)=C\[C@@H]2O[C@@H]2[C@H]2O[C@H]2C)[C@H](O)[C@H](OCC23C[C@@H]4[C@H](C)CC[C@H]4C4(C=O)CC2C=C(C(C)C)C34C(=O)O)O[C@@H]1C` (stereo not given in full): the Potency entry was “inactive”.

With `C=C1CCC2C(C)(C(=O)O)CCC(CC/C(C)=C/C(=O)NC(CCC(N)=O)C(=O)O)[C@@]2(C)C1` (stereo not given in full), the Potency entry was “inactive”.

For `CCC(C)=C1OC(=O)[C@H](C)[C@H](O)[C@H](Cc2cccnc2)NC(=O)C(NC(=O)c2ncccc2O)C(C)OC1=O` (stereo not given in full), the Potency result was “inactive”.

As for `C=C1C(=O)O[C@H]2[C@H]1CCC(C)=C1CC[C@@](C)(O)[C@@H]12`, the Potency is 18.8 µM (active).

Consider `CCC(=O)CCCCC[C@@H]1NC(=O)[C@H]2CCCCN2C(=O)[C@H](C(C)C)NC(=O)[C@H](Cc2cn(OC)c3ccccc23)NC1=O`, for which the Potency is 7.47 µM (active).

`CC(C)=CC[C@H]1C[C@@]2(CC=C(C)C)C(=O)[C@](CC=C(C)C)(C(=O)C(C(=O)c3ccccc3)=C2O)C1(C)C`: the Potency was 8.38 µM (active).
